# Results as given in the supplement of paper PMC10037445.
# Over roughly 2,900 compounds, “NF-kB SEAP reporter activity, fold change vs agonist alone” has its median near 0.99; the highest 2% begin near 2.6. The list comes from a sample in which the highest values are over-represented; it also holds similar structures and randomly drawn compounds.
# Experiments:
# RAW-Dual [1] = assay: NF-kB SEAP reporter activity, fold change vs agonist alone; cytotoxicity flag (confluency mask): not cytotoxic; higher = enhanced NF-kB activity
# Method in brief: (§1)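 Supernatant from RAW-Dual macrophages was read after 20 hours for IRF by QuantiLuc luminescence and for NF-κB by QuantiBlue absorbance at 620 nm. The cells (50,000 cells/well in DMEM, 384-well plates, 37 °C, 5% CO2) had received 50 nL of library stock by pin tool and, 1 h later, a PRR agonist. Reporter activity is expressed relative to agonist-alone wells as fold change, and wells were flagged cytotoxic if IncuCyte confluency was under 70% of agonist controls in both mask sets.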
# RAW-Dual [2] = assay: NF-kB SEAP reporter activity, fold change vs agonist alone; higher = enhanced NF-kB activity; conditions: library stock concentration (final ~1000-fold dilution): 10 mM
# Method in brief: as §1
# RAW-Dual [3] = assay: NF-kB SEAP reporter activity, fold change vs agonist alone; cytotoxicity flag (confluency mask): cytotoxic (confluency <70% of control); higher = enhanced NF-kB activity
# Method in brief: as §1
# [4] = agonist: ODN 1826 (TLR9) 0.5 ug/mL
# [5] = agonist: Pam2CSK4 (TLR2/6) 0.1 ug/mL
# [6] = agonist: Pam3CSK4 (TLR2/1) 0.1 ug/mL
# [7] = cytotoxicity flag (confluency mask): not cytotoxic, agonist: Imiquimod (TLR7) […]
# [8] = cytotoxicity flag (confluency mask): not cytotoxic, agonist: MPLA (TLR4) […]
# [9] = cytotoxicity flag (confluency mask): cytotoxic (confluency <70% of control), agonist: Imiquimod (TLR7) […]
# [10] = cytotoxicity flag (confluency mask): cytotoxic (confluency <70% of control), agonist: MPLA (TLR4) […]
compound,measurement,setting,value
CC(C)(NS(=O)(=O)c1ccc2c(Cl)cnc(NC(=N)N)c2c1)C(=O)O.Cl (library stock concentration (final ~1000-fold dilution): 10 mM),NF-kB SEAP reporter activity,RAW-Dual [1]; agonist: LPS (TLR4) 0.1 ug/mL,1.1
same,NF-kB SEAP reporter activity,RAW-Dual [1]; [4],1.01
same,NF-kB SEAP reporter activity,RAW-Dual [1]; [5],0.913
same,NF-kB SEAP reporter activity,RAW-Dual [1]; [6],0.764
CC(C)(NS(=O)(=O)c1ccc2c(Cl)cnc(NC(=N)N)c2c1)C(=O)O.Cl,NF-kB SEAP reporter activity,RAW-Dual [2]; [7],0.99
same,NF-kB SEAP reporter activity,RAW-Dual [2]; [8],0.923
Cl.Nc1ncccc1-c1nc2ccc(-c3ccccc3)nc2n1-c1ccc(C2(N)CCC2)cc1 (library stock concentration (final ~1000-fold dilution): 10 mM),NF-kB SEAP reporter activity,RAW-Dual [3]; agonist: LPS (TLR4) 0.1 ug/mL,0.954
same,NF-kB SEAP reporter activity,RAW-Dual [3]; [4],0.218
same,NF-kB SEAP reporter activity,RAW-Dual [3]; [5],0.921
same,NF-kB SEAP reporter activity,RAW-Dual [3]; [6],1.38
Cl.Nc1ncccc1-c1nc2ccc(-c3ccccc3)nc2n1-c1ccc(C2(N)CCC2)cc1,NF-kB SEAP reporter activity,RAW-Dual [2]; [9],1.7
same,NF-kB SEAP reporter activity,RAW-Dual [2]; [10],1.8
COc1cc2c(cc1OC)C1CC(OC(=O)C(N)C(C)C)C(CC(C)C)CN1CC2.Cc1ccc(S(=O)(=O)O)cc1.Cc1ccc(S(=O)(=O)O)cc1 (centres undefined),NF-kB SEAP reporter activity,RAW-Dual [2]; [7],1.07
same,NF-kB SEAP reporter activity,RAW-Dual [2]; [8],1.11
COc1cc2c(cc1OC)C1CC(OC(=O)C(N)C(C)C)C(CC(C)C)CN1CC2.Cc1ccc(S(=O)(=O)O)cc1.Cc1ccc(S(=O)(=O)O)cc1 (centres undefined) (library stock concentration (final ~1000-fold dilution): 10 mM),NF-kB SEAP reporter activity,RAW-Dual [1]; agonist: LPS (TLR4) 0.1 ug/mL,1.11
same,NF-kB SEAP reporter activity,RAW-Dual [1]; [4],0.207
same,NF-kB SEAP reporter activity,RAW-Dual [1]; [5],0.856
same,NF-kB SEAP reporter activity,RAW-Dual [1]; [6],0.889
CC1CCN(C(=O)CC#N)CC1N(C)c1ncnc2[nH]ccc12 (centres undefined) (library stock concentration (final ~1000-fold dilution): 10 mM),NF-kB SEAP reporter activity,RAW-Dual [1]; agonist: LPS (TLR4) 0.1 ug/mL,0.799
same,NF-kB SEAP reporter activity,RAW-Dual [1]; [4],1.27
same,NF-kB SEAP reporter activity,RAW-Dual [1]; [5],1.33
same,NF-kB SEAP reporter activity,RAW-Dual [1]; [6],1.51
CC1CCN(C(=O)CC#N)CC1N(C)c1ncnc2[nH]ccc12 (centres undefined),NF-kB SEAP reporter activity,RAW-Dual [2]; [7],1.31
same,NF-kB SEAP reporter activity,RAW-Dual [2]; [8],1.05
CC(=O)OC1CCC2(C)C(=CCC3C2CCC2(C)C(c4cccnc4)=CCC32)C1 (centres undefined),NF-kB SEAP reporter activity,RAW-Dual [2]; [7],1.12
same,NF-kB SEAP reporter activity,RAW-Dual [2]; [8],1.05
CC(=O)OC1CCC2(C)C(=CCC3C2CCC2(C)C(c4cccnc4)=CCC32)C1 (centres undefined) (library stock concentration (final ~1000-fold dilution): 10 mM),NF-kB SEAP reporter activity,RAW-Dual [1]; agonist: LPS (TLR4) 0.1 ug/mL,0.898
same,NF-kB SEAP reporter activity,RAW-Dual [1]; [4],1.06
same,NF-kB SEAP reporter activity,RAW-Dual [1]; [5],0.97
same,NF-kB SEAP reporter activity,RAW-Dual [1]; [6],1.97
COc1cc2oc(=O)ccc2c(OC)c1CC(O)C(C)(C)O (centres undefined),NF-kB SEAP reporter activity,RAW-Dual [2]; [7],0.936
same,NF-kB SEAP reporter activity,RAW-Dual [2]; [8],0.984
COc1cc2oc(=O)ccc2c(OC)c1CC(O)C(C)(C)O (centres undefined) (library stock concentration (final ~1000-fold dilution): 10 mM),NF-kB SEAP reporter activity,RAW-Dual [1]; agonist: LPS (TLR4) 0.1 ug/mL,1.11
same,NF-kB SEAP reporter activity,RAW-Dual [1]; [4],0.972
same,NF-kB SEAP reporter activity,RAW-Dual [1]; [5],1.08
same,NF-kB SEAP reporter activity,RAW-Dual [1]; [6],1.38
CC(C)(C)c1nc(-c2cccc(NS(=O)(=O)c3c(F)cccc3F)c2F)c(-c2ccnc(N)n2)s1.CS(=O)(=O)O,NF-kB SEAP reporter activity,RAW-Dual [2]; [8],1.93
CC(C)(C)c1nc(-c2cccc(NS(=O)(=O)c3c(F)cccc3F)c2F)c(-c2ccnc(N)n2)s1,NF-kB SEAP reporter activity,RAW-Dual [2]; [9],2.07
same,NF-kB SEAP reporter activity,RAW-Dual [2]; [10],1.89
CC(C)(C)c1nc(-c2cccc(NS(=O)(=O)c3c(F)cccc3F)c2F)c(-c2ccnc(N)n2)s1.CS(=O)(=O)O (library stock concentration (final ~1000-fold dilution): 10 mM),NF-kB SEAP reporter activity,RAW-Dual [1]; agonist: LPS (TLR4) 0.1 ug/mL,3.17
same,NF-kB SEAP reporter activity,RAW-Dual [1]; [4],3.05
same,NF-kB SEAP reporter activity,RAW-Dual [1]; [5],2.08
same,NF-kB SEAP reporter activity,RAW-Dual [1]; [6],1.78
CC(C)(C)c1nc(-c2cccc(NS(=O)(=O)c3c(F)cccc3F)c2F)c(-c2ccnc(N)n2)s1 (library stock concentration (final ~1000-fold dilution): 10 mM),NF-kB SEAP reporter activity,RAW-Dual [3]; agonist: LPS (TLR4) 0.1 ug/mL,3.02
same,NF-kB SEAP reporter activity,RAW-Dual [3]; [4],3.35
same,NF-kB SEAP reporter activity,RAW-Dual [3]; [5],2
same,NF-kB SEAP reporter activity,RAW-Dual [3]; [6],1.57
CC(C)c1c(-c2ccccc2)[nH]c2c(C#N)cnn2c1=O.Cl,NF-kB SEAP reporter activity,RAW-Dual [2]; [7],0.757
same,NF-kB SEAP reporter activity,RAW-Dual [2]; [8],0.99
CC(C)c1c(-c2ccccc2)[nH]c2c(C#N)cnn2c1=O.Cl (library stock concentration (final ~1000-fold dilution): 10 mM),NF-kB SEAP reporter activity,RAW-Dual [1]; agonist: LPS (TLR4) 0.1 ug/mL,0.8
same,NF-kB SEAP reporter activity,RAW-Dual [1]; [4],0.816
same,NF-kB SEAP reporter activity,RAW-Dual [1]; [5],0.507
same,NF-kB SEAP reporter activity,RAW-Dual [1]; [6],0.52
CN1CCN(C(c2ccccc2)c2ccccc2)CC1.Cl.Cl,NF-kB SEAP reporter activity,RAW-Dual [2]; [7],0.9
same,NF-kB SEAP reporter activity,RAW-Dual [2]; [8],0.897
CN1CCN(C(c2ccccc2)c2ccccc2)CC1.Cl.Cl (library stock concentration (final ~1000-fold dilution): 10 mM),NF-kB SEAP reporter activity,RAW-Dual [1]; agonist: LPS (TLR4) 0.1 ug/mL,1.15
same,NF-kB SEAP reporter activity,RAW-Dual [1]; [4],0.595
same,NF-kB SEAP reporter activity,RAW-Dual [1]; [5],1.04
same,NF-kB SEAP reporter activity,RAW-Dual [1]; [6],1.02
O.S=c1nc[nH]c2nc[nH]c12,NF-kB SEAP reporter activity,RAW-Dual [2]; [7],0.752
same,NF-kB SEAP reporter activity,RAW-Dual [2]; [8],0.963
O.S=c1nc[nH]c2nc[nH]c12 (library stock concentration (final ~1000-fold dilution): 10 mM),NF-kB SEAP reporter activity,RAW-Dual [1]; agonist: LPS (TLR4) 0.1 ug/mL,1.05
same,NF-kB SEAP reporter activity,RAW-Dual [1]; [4],0.808
same,NF-kB SEAP reporter activity,RAW-Dual [1]; [5],0.594
same,NF-kB SEAP reporter activity,RAW-Dual [1]; [6],0.684
COc1ccc(-c2oc3c(CC=C(C)C)c(OC4OC(CO)C(O)C(O)C4O)cc(O)c3c(=O)c2OC2OC(C)C(O)C(O)C2O)cc1 (centres undefined),NF-kB SEAP reporter activity,RAW-Dual [2]; [7],0.89
same,NF-kB SEAP reporter activity,RAW-Dual [2]; [8],1.13
COc1ccc(-c2oc3c(CC=C(C)C)c(OC4OC(CO)C(O)C(O)C4O)cc(O)c3c(=O)c2OC2OC(C)C(O)C(O)C2O)cc1 (centres undefined) (library stock concentration (final ~1000-fold dilution): 10 mM),NF-kB SEAP reporter activity,RAW-Dual [1]; agonist: LPS (TLR4) 0.1 ug/mL,1.57
same,NF-kB SEAP reporter activity,RAW-Dual [1]; [4],0.992
same,NF-kB SEAP reporter activity,RAW-Dual [1]; [5],1.14
same,NF-kB SEAP reporter activity,RAW-Dual [1]; [6],1.28
C=C1CCCC2(C)C=C3OC(=O)C(C)=C3CC12 (centres undefined) (library stock concentration (final ~1000-fold dilution): 10 mM),NF-kB SEAP reporter activity,RAW-Dual [1]; agonist: LPS (TLR4) 0.1 ug/mL,1
same,NF-kB SEAP reporter activity,RAW-Dual [1]; [4],1.06
same,NF-kB SEAP reporter activity,RAW-Dual [1]; [5],1.52
same,NF-kB SEAP reporter activity,RAW-Dual [1]; [6],1.49
C=C1CCCC2(C)C=C3OC(=O)C(C)=C3CC12 (centres undefined),NF-kB SEAP reporter activity,RAW-Dual [2]; [7],0.726
same,NF-kB SEAP reporter activity,RAW-Dual [2]; [8],1.14
O=c1cc(-c2ccc(O)c(O)c2O)oc2ccccc12,NF-kB SEAP reporter activity,RAW-Dual [2]; [7],0.689
same,NF-kB SEAP reporter activity,RAW-Dual [2]; [8],1.05
O=c1cc(-c2ccc(O)c(O)c2O)oc2ccccc12 (library stock concentration (final ~1000-fold dilution): 10 mM),NF-kB SEAP reporter activity,RAW-Dual [1]; agonist: LPS (TLR4) 0.1 ug/mL,1.08
same,NF-kB SEAP reporter activity,RAW-Dual [1]; [4],0.88
same,NF-kB SEAP reporter activity,RAW-Dual [1]; [5],0.927
same,NF-kB SEAP reporter activity,RAW-Dual [1]; [6],0.532
CCOC(=O)C(CCc1ccccc1)NC(C)C(=O)N1C(C(=O)O)CC2CCCCC21 (centres undefined),NF-kB SEAP reporter activity,RAW-Dual [2]; [7],0.911
same,NF-kB SEAP reporter activity,RAW-Dual [2]; [8],1.04
CCOC(=O)C(CCc1ccccc1)NC(C)C(=O)N1C(C(=O)O)CC2CCCCC21 (centres undefined) (library stock concentration (final ~1000-fold dilution): 10 mM),NF-kB SEAP reporter activity,RAW-Dual [1]; agonist: LPS (TLR4) 0.1 ug/mL,1.25
same,NF-kB SEAP reporter activity,RAW-Dual [1]; [4],1
same,NF-kB SEAP reporter activity,RAW-Dual [1]; [5],1.01
same,NF-kB SEAP reporter activity,RAW-Dual [1]; [6],0.933
